Experimental data taken from ChEMBL document CHEMBL3988442, “University of Dundee, Small-Polar-MMV Screening Library” (2021).
For some assays here: Potency and affinity values are given separately.

Legend:
Design in all cases: scale not given: direction of the effect not stated beside the values
[1] = target: Protein translocase subunit SecA (Escherichia coli (strain K12)) (UniProt P10408); test: Assay to Identify E. coli SecA ATPase Inhibitors; assay type: functional; conditions: 30 µM
[2] = target: T1, Ubiquitin-activating enzyme e1, putative (Leishmania donovani (strain BPK282A1)) (UniProt E9BSI1); test: Leishmania donovani Ubiquitin Activating Enzyme (LdE1); assay type: functional; conditions: 30 µM
T1 sequence (whole entry): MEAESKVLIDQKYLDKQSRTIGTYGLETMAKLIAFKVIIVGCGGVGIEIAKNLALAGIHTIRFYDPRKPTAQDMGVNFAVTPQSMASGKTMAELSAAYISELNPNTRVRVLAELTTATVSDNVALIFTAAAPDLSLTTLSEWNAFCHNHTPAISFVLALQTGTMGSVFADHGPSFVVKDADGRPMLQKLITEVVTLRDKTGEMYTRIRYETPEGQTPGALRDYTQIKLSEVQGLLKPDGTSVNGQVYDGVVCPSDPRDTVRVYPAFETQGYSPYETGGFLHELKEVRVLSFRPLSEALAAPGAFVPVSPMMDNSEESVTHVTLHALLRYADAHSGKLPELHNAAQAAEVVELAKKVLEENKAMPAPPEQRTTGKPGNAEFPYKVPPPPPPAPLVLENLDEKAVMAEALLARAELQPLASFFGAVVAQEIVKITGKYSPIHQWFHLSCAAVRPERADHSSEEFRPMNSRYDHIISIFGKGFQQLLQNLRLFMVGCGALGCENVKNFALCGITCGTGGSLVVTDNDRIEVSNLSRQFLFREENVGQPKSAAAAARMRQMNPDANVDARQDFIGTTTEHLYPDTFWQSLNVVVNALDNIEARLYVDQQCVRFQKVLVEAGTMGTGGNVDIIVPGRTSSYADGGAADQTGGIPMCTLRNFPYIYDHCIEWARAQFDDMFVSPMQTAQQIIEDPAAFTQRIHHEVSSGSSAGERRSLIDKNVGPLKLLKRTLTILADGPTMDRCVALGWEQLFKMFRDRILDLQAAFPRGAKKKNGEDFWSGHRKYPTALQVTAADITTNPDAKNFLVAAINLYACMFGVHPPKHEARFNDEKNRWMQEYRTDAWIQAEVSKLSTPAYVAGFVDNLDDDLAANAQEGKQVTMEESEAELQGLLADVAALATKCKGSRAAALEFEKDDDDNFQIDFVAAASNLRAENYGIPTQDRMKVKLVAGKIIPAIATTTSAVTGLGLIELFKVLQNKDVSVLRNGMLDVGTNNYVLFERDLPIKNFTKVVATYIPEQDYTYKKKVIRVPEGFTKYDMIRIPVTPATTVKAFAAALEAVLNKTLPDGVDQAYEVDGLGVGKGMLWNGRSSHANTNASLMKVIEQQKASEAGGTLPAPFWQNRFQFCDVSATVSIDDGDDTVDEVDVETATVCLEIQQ

[3] = target: AMP-activated protein kinase, AMPK (Homo sapiens) (UniProt P54646+O43741+P54619+Q9UGJ0+Q9Y478+Q13131+Q9UGI9); test: AMP-dependent Kinase enzyme assay. An in vitro enzyme assay that detects ADP turnover that is directly proportional to AMPK activity. This uses naive AMPK that is activated during the assay with MK-8722; assay type: functional; conditions: 30 µM
[4] = target: Sialic acid-binding Ig-like lectin 9 (Homo sapiens) (UniProt Q9Y336); test: Hs-Siglec9 ALPHAscreen SOP 20170721; conditions: 10 µM
[5] = system: Trypanosoma cruzi; test: Trypanosoma cruzi phosphomannomutase and mannose-1-phosphate guanylyltransferase assay; assay type: functional; conditions: 10 µM
[6] = target: T2, Arginase-2, mitochondrial (Homo sapiens) (UniProt P78540); test: in vitro enzyme assay to detect the production of urea directly proportional to the activity of Arginase II; assay type: functional; conditions: 33.3 µM; further: in the data most compounds retested in dose-response had high values
T2 sequence (whole entry): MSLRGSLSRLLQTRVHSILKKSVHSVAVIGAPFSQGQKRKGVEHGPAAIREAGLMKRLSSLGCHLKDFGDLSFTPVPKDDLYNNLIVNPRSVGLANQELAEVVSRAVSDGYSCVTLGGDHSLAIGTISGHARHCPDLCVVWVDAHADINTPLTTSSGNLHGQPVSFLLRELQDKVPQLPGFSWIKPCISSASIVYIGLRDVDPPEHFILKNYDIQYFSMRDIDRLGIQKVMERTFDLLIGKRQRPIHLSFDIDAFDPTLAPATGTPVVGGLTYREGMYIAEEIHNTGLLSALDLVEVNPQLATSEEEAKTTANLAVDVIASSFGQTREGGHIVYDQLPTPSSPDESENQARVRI

[7] = target: T3, Proteasome subunit beta (Trypanosoma cruzi) (UniProt O96673); test: Trypanosoma cruzi proteasome chymotrypsin-like activity (TcProtChymo) assay.; further: in the data most compounds retested in dose-response had high values; assay type: functional; conditions: 9.37 µM
T3 sequence (whole entry): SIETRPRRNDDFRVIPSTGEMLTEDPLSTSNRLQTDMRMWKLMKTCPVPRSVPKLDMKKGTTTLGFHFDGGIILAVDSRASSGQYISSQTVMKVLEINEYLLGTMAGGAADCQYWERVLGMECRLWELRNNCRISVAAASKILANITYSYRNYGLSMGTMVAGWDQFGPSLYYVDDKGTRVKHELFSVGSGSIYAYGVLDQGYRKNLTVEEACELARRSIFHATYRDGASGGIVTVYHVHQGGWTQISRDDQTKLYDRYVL

[8] = species: Homo sapiens; test: To identify inhibition of the IFN signalling (Jak-Stat) pathway via expression of an eGFP reporter gene under the control of an IFN-stimulated response element (ISRE) containing MxA promoter.; assay type: functional; conditions: 30 µM
[9] = target: T4, Tyrosyl-tRNA synthetase, putative (Trypanosoma cruzi (strain CL Brener)) (UniProt Q4DSP6); test: Trypanosoma cruzi tyrosyl tRNA synthetase (TcYRS) _High Tyrosine SOP; assay type: functional; conditions: 30 µM; further: in the data most compounds retested in dose-response had high values
T4 sequence (whole entry): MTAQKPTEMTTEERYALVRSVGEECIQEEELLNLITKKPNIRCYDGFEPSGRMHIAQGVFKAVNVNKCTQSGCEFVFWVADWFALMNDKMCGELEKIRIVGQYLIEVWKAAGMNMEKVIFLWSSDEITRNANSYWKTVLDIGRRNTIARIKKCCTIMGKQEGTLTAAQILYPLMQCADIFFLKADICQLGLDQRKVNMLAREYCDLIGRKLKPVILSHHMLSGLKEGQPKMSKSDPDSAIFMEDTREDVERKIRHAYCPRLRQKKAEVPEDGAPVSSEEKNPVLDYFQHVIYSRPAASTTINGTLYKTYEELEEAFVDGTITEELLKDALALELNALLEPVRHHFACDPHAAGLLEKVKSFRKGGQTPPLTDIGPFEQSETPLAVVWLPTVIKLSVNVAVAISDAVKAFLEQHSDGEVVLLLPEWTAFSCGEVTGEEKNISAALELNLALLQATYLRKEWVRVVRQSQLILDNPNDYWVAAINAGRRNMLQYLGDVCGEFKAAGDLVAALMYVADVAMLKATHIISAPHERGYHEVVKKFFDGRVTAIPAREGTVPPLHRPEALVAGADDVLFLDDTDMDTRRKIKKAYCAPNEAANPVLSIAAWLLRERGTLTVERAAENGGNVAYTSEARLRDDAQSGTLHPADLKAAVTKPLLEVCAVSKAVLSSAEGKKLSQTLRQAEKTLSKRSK

[10] = target: T4, Tyrosyl-tRNA synthetase, putative (Trypanosoma cruzi (strain CL Brener)); test: Trypanosoma cruzi tyrosyl tRNA synthetase (TcYRS) SOP; assay type: functional; conditions: 30 µM
[11] = target: Chromo domain-containing protein 1 (Saccharomyces cerevisiae (strain ATCC 204508 / S288c) (Baker's yeast)) (UniProt P32657); test: ScCHD-1 Enzyme Inhibition Assay; assay type: functional; conditions: 30 µM; further: in the data most compounds retested in dose-response had high values
Chain of Chromo domain-containing protein 1 (Saccharomyces cerevisiae (strain ATCC 204508 / S288c) (Baker's yeast)) (P32657 whole entry, the tested form may be a part): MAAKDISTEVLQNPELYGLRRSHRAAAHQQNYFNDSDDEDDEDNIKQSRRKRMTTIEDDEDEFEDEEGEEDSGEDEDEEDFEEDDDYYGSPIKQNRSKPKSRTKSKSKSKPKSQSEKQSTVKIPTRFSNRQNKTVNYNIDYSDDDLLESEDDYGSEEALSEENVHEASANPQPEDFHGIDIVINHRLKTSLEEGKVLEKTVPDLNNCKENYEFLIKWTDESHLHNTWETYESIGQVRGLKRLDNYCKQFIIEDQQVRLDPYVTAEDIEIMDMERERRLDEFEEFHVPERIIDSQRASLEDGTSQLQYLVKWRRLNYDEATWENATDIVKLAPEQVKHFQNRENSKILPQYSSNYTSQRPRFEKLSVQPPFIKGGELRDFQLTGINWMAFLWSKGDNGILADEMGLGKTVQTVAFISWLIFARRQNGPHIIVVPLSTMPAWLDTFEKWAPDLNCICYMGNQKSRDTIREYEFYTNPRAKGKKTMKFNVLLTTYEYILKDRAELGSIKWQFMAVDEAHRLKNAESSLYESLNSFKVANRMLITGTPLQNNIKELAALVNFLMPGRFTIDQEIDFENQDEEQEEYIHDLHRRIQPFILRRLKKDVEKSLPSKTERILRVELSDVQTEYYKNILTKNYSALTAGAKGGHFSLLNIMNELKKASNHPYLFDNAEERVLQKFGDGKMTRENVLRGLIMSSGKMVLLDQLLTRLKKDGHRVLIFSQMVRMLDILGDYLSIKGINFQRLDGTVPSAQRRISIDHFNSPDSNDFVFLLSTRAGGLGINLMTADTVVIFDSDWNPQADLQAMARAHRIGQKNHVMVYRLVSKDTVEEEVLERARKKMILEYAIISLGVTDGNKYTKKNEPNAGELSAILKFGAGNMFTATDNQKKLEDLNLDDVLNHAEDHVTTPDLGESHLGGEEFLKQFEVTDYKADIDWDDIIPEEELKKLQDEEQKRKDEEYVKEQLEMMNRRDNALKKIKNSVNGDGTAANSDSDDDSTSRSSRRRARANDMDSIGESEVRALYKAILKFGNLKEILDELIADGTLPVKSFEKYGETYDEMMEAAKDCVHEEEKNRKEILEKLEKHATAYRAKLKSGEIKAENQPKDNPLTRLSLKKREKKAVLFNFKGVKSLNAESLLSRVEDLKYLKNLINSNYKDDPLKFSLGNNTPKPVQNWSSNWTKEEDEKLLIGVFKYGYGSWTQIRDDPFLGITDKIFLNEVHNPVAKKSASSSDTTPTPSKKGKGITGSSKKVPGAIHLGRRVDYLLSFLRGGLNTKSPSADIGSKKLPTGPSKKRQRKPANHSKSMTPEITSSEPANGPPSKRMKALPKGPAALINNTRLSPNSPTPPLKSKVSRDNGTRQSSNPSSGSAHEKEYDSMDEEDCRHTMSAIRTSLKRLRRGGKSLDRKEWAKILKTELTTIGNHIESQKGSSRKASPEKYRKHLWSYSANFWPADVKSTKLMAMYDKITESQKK

Chain of Sialic acid-binding Ig-like lectin 9 (Homo sapiens) (Q9Y336 whole entry): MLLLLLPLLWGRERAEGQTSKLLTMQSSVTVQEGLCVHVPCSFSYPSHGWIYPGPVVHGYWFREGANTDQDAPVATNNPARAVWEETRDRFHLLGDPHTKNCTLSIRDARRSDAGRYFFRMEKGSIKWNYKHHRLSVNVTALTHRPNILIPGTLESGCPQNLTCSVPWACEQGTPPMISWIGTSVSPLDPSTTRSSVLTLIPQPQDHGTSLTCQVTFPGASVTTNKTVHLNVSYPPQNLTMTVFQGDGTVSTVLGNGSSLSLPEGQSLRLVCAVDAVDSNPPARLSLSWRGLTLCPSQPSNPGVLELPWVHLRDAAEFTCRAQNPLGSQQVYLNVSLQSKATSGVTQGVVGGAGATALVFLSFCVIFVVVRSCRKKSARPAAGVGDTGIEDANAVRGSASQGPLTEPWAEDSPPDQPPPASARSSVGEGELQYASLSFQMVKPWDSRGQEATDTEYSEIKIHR
Chain of Protein translocase subunit SecA (Escherichia coli (strain K12)) (P10408 whole entry): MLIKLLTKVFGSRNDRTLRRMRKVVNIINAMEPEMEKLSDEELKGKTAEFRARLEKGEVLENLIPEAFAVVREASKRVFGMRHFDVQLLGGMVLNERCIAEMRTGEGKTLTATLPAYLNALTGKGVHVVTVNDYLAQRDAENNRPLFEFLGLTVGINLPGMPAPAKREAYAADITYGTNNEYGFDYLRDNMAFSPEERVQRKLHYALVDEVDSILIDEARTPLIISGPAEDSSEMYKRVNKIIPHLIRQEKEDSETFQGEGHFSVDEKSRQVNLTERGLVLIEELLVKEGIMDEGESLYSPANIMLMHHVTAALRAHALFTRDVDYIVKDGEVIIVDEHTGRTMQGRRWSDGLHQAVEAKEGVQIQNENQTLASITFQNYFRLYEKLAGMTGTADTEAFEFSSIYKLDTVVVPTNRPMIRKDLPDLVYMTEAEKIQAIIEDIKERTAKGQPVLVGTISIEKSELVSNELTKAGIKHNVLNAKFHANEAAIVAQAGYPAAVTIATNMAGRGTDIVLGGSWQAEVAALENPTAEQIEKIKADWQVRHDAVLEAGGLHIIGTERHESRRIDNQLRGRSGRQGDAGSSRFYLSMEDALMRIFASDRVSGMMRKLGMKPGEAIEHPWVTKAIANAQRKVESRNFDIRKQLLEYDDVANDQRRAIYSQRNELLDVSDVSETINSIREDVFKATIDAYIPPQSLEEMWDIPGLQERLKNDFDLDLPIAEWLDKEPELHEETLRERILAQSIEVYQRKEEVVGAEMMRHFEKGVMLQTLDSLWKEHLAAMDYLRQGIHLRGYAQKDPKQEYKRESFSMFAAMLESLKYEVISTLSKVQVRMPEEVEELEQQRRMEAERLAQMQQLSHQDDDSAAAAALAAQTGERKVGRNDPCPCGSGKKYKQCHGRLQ

SMILES	Percent Effect [1] [%]	Percent Effect [2] [%]	Percent Effect [3] [%]	Percent Effect [4] [%]	Percent Effect [5] [%]	Percent Effect [6] [%]	Percent Effect [7] [%]	Percent Effect [8] [%]	Percent Effect [9] [%]	Percent Effect [10] [%]	Percent Effect [11] [%]
COCCOc1ccccc1C(=O)N1CCCCC1c1nccs1 (stereo unspecified)	-5.08	5.41	-31.5	16.3	7.45	-2.81	2.52	-0.874	4.43	11.1	-14.3
OCc1ccc(Cl)c(NCc2cccnc2)c1	-4.1	0	-0.207	-4.73	-1.85	2.37	2.01	-2.65	0	-5.2	-6.29
Cc1cccc(-n2ncc(C(=O)N3CCn4c(C)nnc4C3)c2C)c1	-5.28	13.2	0.162	-0.191	-4.58	1.8	5.16	12.8	-0.493	3.7	-0.99
CC(=O)N1CCN([C@@H]2CC[C@@H](NC(=O)c3cncc(C)c3)[C@H]2O)CC1	-3.3	-4.05	8.93	-4.38	-3.75	-2.09	-3.28	18.6	-2.15	-11.7	15.5
Cc1cn(CC(=O)NC2CCN(C(=O)C3CC3)CC2)c2ccccc12	-5.47	2.7	-7.57	10.7	7.72	0.744	4.55	9.22	3.23	11.1	-3.71
Cc1ccsc1[C@@H]1CCN(C(=O)c2cc3ccccc3[nH]2)C[C@H]1O	-2.04	-1.39	0.967	-5.71	-6.51	-0.442	15.3	12.8	-3.16	-2.56	2.93
N#Cc1ccc(F)c(CN2CCCC2Cn2cnc3ccccc32)c1 (stereo unspecified)	-4.77	-5.41	-0.578	-0.466	-3.81	-0.924	6.46	22.9	1.98	-6.1	5.03
CNc1cncc(C2CCCN(S(C)(=O)=O)C2)n1 (stereo unspecified)	-1.57	-1.35	13.3	2.54	-6.92	3.48	17	23.6	1.07	6.49	-15.8
COCCCNC(=O)CN1CCCC1c1c(C)nn(C)c1Cl (stereo unspecified)	-8	8.86	-7.07	-3.46	2.15	2.37	7.38	-0.237	1.04	-7.59	-25.1
CC(C)N(C)Cc1nnc2n1CCN(Cc1ccncc1)CC2	-1.23	8	2.82	-4.03	-3.67	-54.7	2.73	1.94	-2.08	5	-6.5
Cc1ccc(O)c(CNC2CCc3nc(C(C)C)nn3C2)n1 (stereo unspecified)	-9.46	13.2	2.66	6.11	3.02	-5.92	8.15	-5.66	1.06	10.4	-14.7
COc1ccc(-c2csc(N)c2C#N)cc1OC	-2.5	6.67	-9.01	5.81	4.91	-6.16	7.02	12.1	1.06	0	-1.98
O=C(Cn1cnc(-c2ccccc2)cc1=O)Nc1ccncc1	-2.42	20.8	-3.34	-1.53	2.07	1.94	16.9	26.1	6.35	16.7	-9.23
Cc1cnn(CC2CCCN2c2nn3cc(C)nc3s2)c1 (stereo unspecified)	-7.38	11.4	-3.44	2.81	-0.103	-1.07	7.03	8.17	-2.08	15.2	-26
COc1ccnc(N2CCN(CC(=O)N3CCOCC3)CC2)n1	-3.7	18.4	3.44	-1.28	-0.28	-5.04	8.54	-2.03	8.37	18.5	-6.56
COCC1CC2(CCN(C(=O)c3cccn3C)CC2)CN1C(C)C (stereo unspecified)	-2.49	-13.5	4.17	-2.06	1.37	-1.67	0.761	-12.3	7.92	3.66	-4.39
